The structures appear in SMILES notation. Screen size: about 330,000 compounds; about 2,800 (0.85%) were called active.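 Rule for the calls: active = mean inhibition across replicates of 60% or more, whatever share of single replicates reaches that level; inconclusive = some that reach 60%, reason not given; inactive = mean inhibition across replicates below 60%.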 Only a selection was taken, and actives are over-represented in it overall.

The experiment in a line: MITF transcriptional activity suppression – cell-based, SK-MEL-5, single point, luciferase, primary screen (AID 488899). To be noted: SK-MEL-5 TRPM1 promoter luciferase, 24 h; at 12.5 µM; stronger effect = higher value.
As to `Cc1nc(N)nc(Cl)c1CCC1OCCO1`, the inhibition (in general, the drop in the measured response relative to a control, in per cent) is -7.11% (inactive).

`Cc1ccc(S(=O)(=O)N(Cc2cccc([N+](=O)[O-])c2)C(=O)N2CCN(C)CC2)cc1`: the inhibition was 4.92% (inactive).

As for `COc1cccc2c1C(=O)c1c(O)c3c(c(O)c1C2=O)CC(O)(C(C)=NNC(=O)c1ccc(Cl)c(Cl)c1)CC3OC1CC(N)C(O)C(C)O1` (stereo unspecified), the inhibition was 82.2% (active).

As for `O=C1c2ccccc2C(=O)N1CC1c2ccccc2CCN1S(=O)(=O)c1ccccc1` (stereo unspecified), the inhibition was -6.02% (inactive).

With `Cc1cccc(NC(=O)c2nc(S(=O)(=O)Cc3ccccc3)ncc2Cl)c1`, the inhibition was 70.8% (active).

In the case of `CC1CCCN(CC(O)COCc2ccccc2)C1` (stereo unspecified), the inhibition is -13.7% (inactive).

`O=C1CC(c2ccccc2)C(c2ccccc2)=NN1` (stereo unspecified): the inhibition is 5.8% (inactive).

Consider `C=CCn1c(CNS(=O)(=O)c2ccc(Br)cc2)nnc1SC`, for which the inhibition was -0.805% (inactive).

In the case of `COc1ccc(C(=O)Nc2ccccc2C(=O)N2CCN(c3ccccc3)CC2)cc1`, the inhibition was -1.5% (inactive).

Turning to `Cc1ccc(-c2nnc(-c3ccc(NC(=O)c4cccs4)cc3)o2)cc1`, the inhibition is 73.5% (active).

For the molecule `CCOc1ccc(-n2cnc3c(=O)[nH]c(N)nc32)cc1`, the inhibition is -21.7% (inactive).

As to `CCOC(=O)C(CO)NC(=O)C1(NC(C)=O)CCCC1` (stereo unspecified), the inhibition is -14.8% (inactive).

For the molecule `CCCCN1CC(COCc2ccccc2)OCCS1(=O)=O` (stereo unspecified), the inhibition was 6.74% (inactive).

On to `COc1ccc(C2=Nn3c(nnc3-c3ccccc3OC)SC2)cc1OC1CCCC1`, for which the inhibition was 65.9% (active).

For the molecule `O=[N+]([O-])/C=C/c1ccc2c(ccn2Cc2ccccc2)c1`, the inhibition was 69.6% (active).

Regarding `Fc1ccccc1/C=N/Nc1cc(N2CCCCC2)ncn1`, the inhibition was -35% (inactive).

On to `CC(=O)c1ccc(S(=O)(=O)N2CCC3(CC2)OCCO3)cc1`, for which the inhibition is 8.67% (inactive).

On to `CC(C)CC[n+]1ccn(C2=C([O-])c3ccccc3C(=O)/C2=N\S(=O)(=O)c2ccccc2)c1`, for which the inhibition was 91.1% (active).

Turning to `COc1cc2ccccc2cc1C(=O)N(CCN(C)C)c1nc2c(F)cccc2s1`, the inhibition was 2.41% (inactive).

With `OC(COc1ccc(Br)cc1)CN1CCCC1` (stereo unspecified), the inhibition was -0.089% (inactive).

Turning to `CN(C)Cc1c(C(=O)N/N=C/c2ccccc2OCc2ccc(F)cc2)nnn1-c1nonc1N`, the inhibition was -15.2% (inactive).

For the molecule `COc1ccc(CS(=O)/C(Cl)=C(/Cl)C(=O)Nc2ccc(OC)nc2)cc1` (stereo unspecified), the inhibition is 99.4% (active).

Take `CC(=O)Nc1ccc(Nc2cc(C)nc(Nc3ccc(NC(C)=O)cc3)n2)cc1`: the inhibition was -5.88% (inactive).

On to `COc1ccc2sc(N(CCCN(C)C)C(=O)c3ccc(S(=O)(=O)N(C)C4CCCCC4)cc3)nc2c1`, for which the inhibition was 55.2% (inactive).

Regarding `COc1ccc(C(=O)NCC(=O)N/N=C/c2ccc([N+](=O)[O-])o2)cc1OC`, the inhibition was 10.3% (inactive).

For the molecule `CC(=O)NCCNC(=O)c1cc(-c2cccc3ccccc23)nc2ccccc12`, the inhibition is 9.13% (inactive).

On to `COc1ccccc1NC(=O)CCC(=O)N1CC(C)Oc2ccc(C)cc21` (stereo unspecified), for which the inhibition was -0.622% (inactive).

As for `N/C(=N\OC(=O)Nc1ccccc1)c1ccno1`, the inhibition was -14% (inactive).

On to `Cc1cc(C)nc(SCC(=O)N(C)C)n1`, for which the inhibition was 2.39% (inactive).

Consider `COc1cc2c(cc1OC)C(C(C)C)=NC(C)(C)C2`, for which the inhibition is 2.2% (inactive).

Turning to `Cc1ccc(C(=O)NC(=S)Nc2ccc3[nH]c(=O)[nH]c3c2)cc1C`, the inhibition is 3.06% (inactive).

Regarding `C/C(=N\OCC(=O)O)c1ccc(Cl)cc1`, the inhibition was -2.61% (inactive).

In the case of `CC1(C)C(=O)C2(CCCCC2)C(=O)OC1c1cccs1` (stereo unspecified), the inhibition is 4.16% (inactive).

As to `CCN(CC)CCn1c2ccc(Cl)cc2c2nc(C)sc21`, the inhibition is 6.02% (inactive).

Take `CCc1ccc(-c2cc(C)no2)cc1S(=O)(=O)NCCc1ccc(S(N)(=O)=O)cc1`: the inhibition was -13.2% (inactive).

`O=C(Nc1ccc2ccccc2c1[N+](=O)[O-])c1ccccc1`: the inhibition is -36.6% (inactive).

For the origin of these results see PubChem BioAssay AID488899 (Broad Institute, 2010).
